The list is not random: actives were taken first. Their share in the collection is about 7.3%.
FLuc modulator – firefly luciferase modulation, counter-screen for miR-21 project; purified FLuc, Km substrates, luminescence inhibition; P08659; 6.9% of 360,000 active; Potency, µM (titrated, usually from 57.5 µM), usual class: inhibitors; note: nearly all actives have a fitted effect of over 55% in size
Target sequence (P08659 whole entry, looked up): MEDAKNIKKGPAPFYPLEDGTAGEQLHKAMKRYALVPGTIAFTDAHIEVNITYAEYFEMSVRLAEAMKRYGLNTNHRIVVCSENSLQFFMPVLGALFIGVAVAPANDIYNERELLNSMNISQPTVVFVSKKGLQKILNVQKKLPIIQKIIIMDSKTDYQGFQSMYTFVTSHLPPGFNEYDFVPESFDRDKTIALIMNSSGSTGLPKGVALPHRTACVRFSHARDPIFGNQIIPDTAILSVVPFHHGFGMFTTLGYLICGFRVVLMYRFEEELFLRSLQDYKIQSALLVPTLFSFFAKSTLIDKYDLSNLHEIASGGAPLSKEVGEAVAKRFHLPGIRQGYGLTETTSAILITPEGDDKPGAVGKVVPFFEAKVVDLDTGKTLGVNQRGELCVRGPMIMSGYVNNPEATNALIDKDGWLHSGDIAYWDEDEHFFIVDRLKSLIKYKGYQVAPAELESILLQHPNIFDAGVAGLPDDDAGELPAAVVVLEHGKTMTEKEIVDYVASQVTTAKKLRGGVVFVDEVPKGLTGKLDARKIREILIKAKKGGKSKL
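Purified P. pyralis luciferase, 10 nM final, with Km-level 10 uM D-luciferin and 10 uM ATP in 50 mM Tris acetate pH 7.5, 10 mM Mg acetate, 0.01% Tween-20, 0.05% BSA; 6-point qHTS titration about 60 µM downward; luminescence read.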
SMN2 splice enh – enhancers of SMN2 splice variant expression; HEK293 SMN2-luciferase splicing reporter, luminescence, 30-36 h; Potency, µM (top dose mostly 46.1 µM), actives largely listed as activators; 2.8% of 210,000 active; note: nearly all actives have a fitted effect of over 55% in size
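HEK293 cells carry an SMN2 […]–luciferase reporter in which exon 7 inclusion puts luciferase in frame. Cells were plated 10-12 h before compound addition, then incubated 30-36 h at 37C. ONE-Glo luminescence was read; sodium butyrate at 4.5 mM final served as control.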
ELG1 genotoxic – induces genotoxicity in HEK293T cells with luciferase-tagged ELG1; Potency, µM (titrated, usually from 46 µM), actives largely listed as activators; 1.3% of 330,000 active; HEK293T ELG1-luciferase reporter, luminescence, 16 h; note: nearly all actives have a fitted effect of over 60% in size
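Quantitative HTS format in 1536-well plates. HEK293T ELG1-luciferase reporter cells receive test compound and are incubated 16 hr at 37 °C, 5% CO2; ONE-Glo added, 30 min room temperature, then luminescence read.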
NPC1 promoter act – activates the NPC1 promoter | Huh7 NPC1 promoter luciferase reporter, 24 h | Potency, µM (doses to about 9.22 µM), hits mostly activators | 2.4% of 320,000 active; note: nearly all actives have a fitted effect of over 60% in size
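Cells: Huh7 expressing luciferase under the NPC1 promoter, 1500/well. Seeded 2 h, compound added, incubated 24 h at 37 °C. Luciferase reagent, 10 min ambient, then luminescence.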
KinaseGlo FLuc – blocks Kinase-Glo luciferase, a counter-screen artifact; Q27757; Kinase-Glo luciferase, ATP luminescence, 8 min; Potency, µM (titrated, usually from 38.3 µM), usual class: inhibitors; 0.28% of 200,000 active; note: nearly all actives have a fitted effect of over 60% in size
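Substrate mix (final 50 mM imidazole pH 7.2, 50 mM KCl, 7 mM MgCl2, 10 uM ATP, 0.01% Tween 20, 0.05% BSA) plus pin-tool compound, then Kinase-Glo detection mix; 8 min ambient, luminescence read.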
Rab9 prom act – Rab9 promoter activation. Huh7 Rab9 promoter-luciferase reporter, luminescence, 24 h. Potency, µM (doses to about 9.22 µM), hits mostly activators. 2.8% of 320,000 active. AID 485297; note: nearly all actives have a fitted effect of over 60% in size
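Quantitative HTS format; Huh7 Rab9-luciferase reporter cells (1500/well) receive compound 2 h post-plating, incubate 24 h at 37 °C, then get luciferase reagent for 10 min before luminescence reading.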
Numbers stand for hits; - = inactive; ? = inconclusive; . = no result given; ! = not active in a repeat; [ ] = remark or other dose. Calls come from the whole dose curve; as a rule, active = well fitted curve in the direction sought with a large enough effect; inconclusive = small, poorly fitted or top-dose-only effect, or another doubt; inactive = no such curve, though single readings can be large; an effect the other way counts as inactive or inconclusive.

SMILES	FLuc modulator	SMN2 splice enh	ELG1 genotoxic	NPC1 promoter act	KinaseGlo FLuc	Rab9 prom act
Cc1cc(NC(=O)c2cc(C(C)C)on2)no1	15µM	?	?	?	-	?
c1ccc(N2OCC3Cn4c(nc5ccccc54)C32)cc1 (stereo not drawn)	19µM	.	-	-	.	-
Cc1ccc(NC(=O)c2ccc(OC(=O)COc3ccc(Cl)c(C)c3)cc2)cc1	?	13µM	?	2.2µM	-	3.5µM
Cn1c(COc2ccc(F)cc2)nc2ccccc21	13µM	.	?	2.5µM	.	3.5µM
CCc1ccc2oc(C(=O)NCc3ccc(S(N)(=O)=O)cc3)c(C)c2c1	-	-	?	-	-	-
COc1ccc(CN2C3CCC2CC(NC(=O)c2cccc(F)c2)C3)cc1 (stereo not drawn)	-	.	-	-	.	-
COC(=O)c1c(NC(=O)Nc2ccc(Cl)cc2)sc(C)c1C	-	?	-	-	-	-
O=C1NC(=S)N/C1=C/c1cccn1-c1ccc([N+](=O)[O-])cc1	-	-	-	-	-	-
O=C(COc1ccc2cc(-c3ccccc3)c(=O)oc2c1)NCC1CCC(C(=O)O)CC1 (stereo not drawn)	6µM	.	-	-	.	-
Cc1cccc(/C=C/c2ccccc2)n1	.	?	.	13µM	?	11.2µM
Cc1cccc(OCC(=O)Nc2cc(NC(=O)COc3cccc(C)c3C)cc(C(=O)O)c2)c1C	-	.	-	-	.	-
Cc1ccc(/C(O)=C2/C(=O)C(=O)N(Cc3ccco3)C2c2cccs2)cc1 (stereo not drawn)	23.9µM	-	-	-	-	-
O=C(CSc1ncc(S(=O)(=O)c2ccc(Br)cc2)c(=O)[nH]1)NCc1ccccc1Cl	9.5µM	-	.	.	.	.
Cc1cccc(C)c1NC(=O)C1=C(O)c2sccc2N(C)S1(=O)=O	?	-	-	-	-	-
COc1ccccc1C/C(N)=N/OC(=O)COc1ccccc1C	-	.	.	-	.	-
CCCCOc1ccc(C(=O)Nc2ccc(SC(F)F)cc2)cc1OC	-	-	-	-	-	-
CN=Cc1sc2ccccc2c1O	-	-	-	-	-	-
Brc1ccccc1-c1nnc(SCc2nc3ccccc3s2)o1	7.6µM	14µM	?	-	-	?
O=C(CSc1nnc(CCCOc2ccc(Cl)cc2Cl)o1)Nc1ccc(C(=O)O)cc1	5.4µM	-	-	-	-	-
O=C(Nc1ccc(F)cc1)Nc1nnc(SCC(=O)N2CCCCC2)s1	-	.	.	.	.	.
O=C(c1cn(-c2ccccc2)nc1-c1cccs1)N1CCN(c2ccccn2)CC1	3.79µM	-	-	-	-	-
Cc1ccc(Nc2ncnc3c2nc2n3CCCC2)cc1F	13µM	.	.	.	.	.
O=C(OCC(=O)N1CCc2ccccc21)c1ccccc1[N+](=O)[O-]	0.15µM	.	?	0.79µM	.	0.63µM
COc1ccc(/C=C2\CCc3c2nc2ccccc2c3C(=O)O)cc1OC	0.301µM	.	4.11µM	0.398µM	.	0.316µM
CC(=O)c1ccc(N2CCN(S(=O)(=O)c3ccc4c(c3)CC(C)N4C(C)=O)CC2)cc1 (stereo not drawn)	-	.	-	-	.	-
SMILES	FLuc modulator	SMN2 splice enh	ELG1 genotoxic	NPC1 promoter act	KinaseGlo FLuc	Rab9 prom act
COc1ccc(-c2nnc3sc(-c4ccco4)nn23)cc1OC	-	-	?	-	-	-
c1ccc(C2Nc3cccc4cccc(c34)N2)cc1	15µM	.	-	?	.	-
Cc1cc(C(=O)C(=O)O)c(C)n1-c1ccc(Cl)cc1	-	-	-	-	-	-
O=C(CCc1nnc(CCCCc2ccccc2)o1)N1CCN(CCO)CC1	-	.	-	-	.	-
Cc1ccc(SC[C@H](Cc2ccccc2)N2CC[C@@H](NC(=O)OCc3ccccc3)CCC2=O)cc1	-	.	-	-	.	-
O=C(O)c1cc(N=Nc2ccc([N+](=O)[O-])cc2)ccc1O	.	14.1µM!	.	.	-[7.66 µM]	.
COC(=O)CNc1nc(OC)nc(N(C)C)n1	-	-	-	-	-	-
